These results are taken from PubChem BioAssay (EPA / NIEHS).

A structure can be active in one record and inactive in another. The source made the active and inactive calls. Rule for the calls: active = hit-call score of the fitted dose curve at least 0.9, where 1 is the maximum; inactive = score below 0.9.

As usually defined, the AC50 is the concentration giving half of the maximal activity seen.

Read-out in assay [1]: Human Leukocyte Antigen - DR isotype (HLADR), HLA-DRA (gene 3122)
The assay is described as follows: BSK_BE3C_HLADR: BioMAP Diversity Plus: BE3C Assay for Human Leukocyte Antigen - DR isotype (HLADR) Biomarker Activity (AID 2283032). As to conditions: primary human bronchial epithelial cells; actives raise or lower the signal. The essentials:
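Human primary bronchial epithelial cells (BE3C system) exposed to compound for 24 hours; cell-surface HLA-DR measured by ELISA, fitted bidirectionally relative to DMSO. Total protein by SRB in parallel cultures tracked cytotoxicity.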

Read-out in assay [2]: Interferon-gamma inducible Protein 10 (IP10), CXCL10 (gene 3627)
As to the kind of experiment: BSK_BE3C_IP10: BioMAP Diversity Plus: BE3C Assay for Interferon-gamma inducible Protein 10 (IP10) Biomarker Activity (AID 2283034). To be noted: primary human bronchial epithelial cells; actives raise or lower the signal. The essentials:
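Primary human bronchial epithelial cells, with IP-10 measured by ELISA 24 hours after chemical dosing. Bidirectional fit against DMSO; cytotoxicity checked by SRB total protein staining in parallel cultures.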

Read-out in assay [3]: Transforming growth factor beta 1 (TGFb1), TGFB1 (gene 7040)
The assay is described as follows: BSK_BE3C_TGFb1: BioMAP Diversity Plus: BE3C Assay for Transforming growth factor beta 1 (TGFb1) Biomarker Activity (AID 2283036). To be noted: primary human bronchial epithelial cells; actives raise or lower the signal. The essentials:
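Primary human bronchial epithelial cells dosed with chemical; TGF-b1 measured by ELISA 24 h after dosing. Bidirectional curve fitting against DMSO negative control; SRB total-protein staining in parallel cultures gauged cytotoxicity.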

Read-out in assay [4]: Plasminogen activator inhibitor-1 (PAI1), SERPINE1 (gene 5054)
As to the kind of experiment: BSK_BE3C_PAI1: BioMAP Diversity Plus: BE3C Assay for Plasminogen activator inhibitor-1 (PAI1) Biomarker Activity (AID 2283037). To be noted: primary human bronchial epithelial cells; actives raise or lower the signal. The essentials:
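Primary human bronchial epithelial cells (BE3C system) exposed 24 h; PAI-1 quantified by ELISA. Parallel sulforhodamine B staining of total protein flags cytotoxicity. Bidirectional fit versus DMSO.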

Read-out in assay [5]: urokinase plasminogen activator (uPA), PLAU (gene 5328)
The assay is described as follows: BSK_BE3C_uPA: BioMAP Diversity Plus: BE3C Assay for urokinase plasminogen activator (uPA) Biomarker Activity (AID 2283038).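 Note: uPA protein level quantified by ELISA in cell cultures; uPA read one day after compound addition.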 To be noted: primary human bronchial epithelial cells; actives raise or lower the signal. The gist of the method: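 ELISA for uPA on human primary bronchial epithelial cultures 24 h post-treatment, gain or loss against DMSO. Parallel SRB staining (0.1% after 10% TCA fixation, 560 nm) assessed overt cytotoxicity.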

Read-out in assay [6]: Urokinase-type plasminogen activator receptor (uPAR), PLAUR (gene 5329)
The assay is described as follows: BSK_BE3C_uPAR: BioMAP Diversity Plus: BE3C Assay for Urokinase-type plasminogen activator receptor (uPAR) Biomarker Activity (AID 2283039).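 For outcome: uPAR protein level measured by ELISA on the cells; cells exposed to compound for one day before measurement.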 As to conditions: primary human bronchial epithelial cells; actives raise or lower the signal. The essentials:
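Primary human bronchial epithelial cells dosed for 24 h; uPAR quantified by ELISA with bidirectional fitting against DMSO. Overt cytotoxicity assessed in parallel cultures by SRB total-protein staining (0.1% SRB, 560 nm).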

Read-out in assay [7]: Monokine induced gamma interferon (MIG), CXCL9 (gene 4283)
As to the kind of experiment: BSK_BE3C_MIG: BioMAP Diversity Plus: BE3C Assay for Monokine induced gamma interferon (MIG) Biomarker Activity (AID 2283035).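 Note: MIG protein measured by ELISA in BE3C cultures after 24 h of dosing.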 To be noted: primary human bronchial epithelial cells; actives raise or lower the signal. The gist of the method: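 MIG level was determined by ELISA after 24 h chemical treatment of primary human bronchial epithelial cells. Values were fitted bidirectionally with DMSO as the negative control and activity baseline.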

Read-out in assay [8]: Vascular cell adhesion molecule 1 (VCAM1), VCAM1 (gene 7412)
As to the kind of experiment: BSK_4H_VCAM1: BioMAP Diversity Plus: 4H Assay for Vascular cell adhesion molecule 1 (VCAM1) Biomarker Activity (AID 2283033). As to conditions: primary human endothelial cells (HUVEC); actives raise or lower the signal. The essentials: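 Primary human umbilical vein endothelial cells, 4H stimulation system, treated for 24 h; cell-surface VCAM-1 quantified by ELISA. Bidirectional fitting against DMSO; cytotoxicity tracked by SRB total-protein staining in parallel cultures.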

Regarding `CCS(=O)(=O)c1cccnc1S(=O)(=O)NC(=O)Nc1nc(OC)cc(OC)n1`, the outcome in assay [1], in assay [2], in assay [3], in assay [4], in assay [5] and in assay [6] was inactive.
As to `CCCN(CCC)c1c([N+](=O)[O-])cc(C(F)(F)F)cc1[N+](=O)[O-]`, the result in assay [1], in assay [7], in assay [3], in assay [4], in assay [5] and in assay [6] was inactive. In addition, the AC50 in assay [2] is 25.1 µM (active).
On to `O=[N+]([O-])/N=C1\NCCN1Cc1ccc(Cl)nc1`, for which the outcome in assay [1], in assay [2], in assay [4], in assay [5] and in assay [6] was inactive.
With `O=C(O)C(F)(F)C(F)(F)C(F)(F)C(F)(F)C(F)(F)C(F)(F)C(F)(F)F`, the result in assay [1], in assay [2], in assay [7], in assay [4], in assay [5] and in assay [6] was inactive. Besides, the AC50 in assay [2] was 43.9 µM (active) [middle of 4 runs].
With `O=C(O)COc1ccc(Cl)cc1Cl`, the result in assay [1], in assay [2], in assay [4] and in assay [5] was inactive. Also, the AC50 in assay [6] is 0.152 µM (active).
As for `O=[N+]([O-])c1c(Cl)c(Cl)c(Cl)c(Cl)c1Cl`, the result in assay [1], in assay [2], in assay [4], in assay [5] and in assay [6] was inactive. In assay [8], the AC50 is 19.3 µM (active).
Take `COc1cc(OC)nc(NC(=O)NS(=O)(=O)c2cc(NC=O)ccc2C(=O)N(C)C)n1`: the outcome in assay [1], in assay [2], in assay [7], in assay [3], in assay [4] and in assay [5] was inactive. Also, the result in assay [6] was inactive.
